# Results: PubChem BioAssay (NCI)
# Compounds without any hit were thinned out: in the full panel of roughly 79,000, 15% have a hit. Values without a mark were called inactive. Calls of active or inactive are those of the source. Rule as the data show it: active = growth inhibition above about 70%; inactive = the rest.
# Columns and labels:
# [1] = NCI Yeast Anticancer Drug Screen. Data for the rad52 strain (AID 147);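 also: 0% = growth of vehicle-treated control cultures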; conditions: S. cerevisiae rad52 mutant growth inhibition, hits give high values
# Procedure, shortened: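 Growth of repair-deficient yeast cells was compared between compound-treated and vehicle-treated cultures to give percent inhibition.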
# [2] = NCI Yeast Anticancer Drug Screen. Data for the wt1 strain (AID 149);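 also: 0% = growth of vehicle-treated wt1 cultures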; conditions: S. cerevisiae wt1 strain (SPY 50644) growth inhibition, hits give high values
# Procedure, shortened: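 Yeast wt1 strain exposed to compounds; growth inhibition measured relative to vehicle-treated controls.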
# [3] = NCI Yeast Anticancer Drug Screen. Data for the rad50EPP+ strain (AID 151);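 also: 0% = growth of vehicle-treated control cultures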; conditions: S. cerevisiae rad50 mutant strain, hits give high values
# Procedure, shortened: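 Measured: growth inhibition of rad50EPP+ yeast. Reference: vehicle-treated controls. Screen uses strains with defined genetic alterations in DNA damage repair or cell cycle control.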
# [4] = NCI Yeast Anticancer Drug Screen. Data for the mgt1 strain (AID 153); conditions: S. cerevisiae mgt1 mutant growth inhibition, hits give high values
# Procedure, shortened: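 Compounds were applied to mgt1 mutant yeast, and growth was then compared against vehicle-treated control cultures to give percent inhibition.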
# [5] = NCI Yeast Anticancer Drug Screen. Data for the mec2-1 strain (AID 157); conditions: S. cerevisiae mec2-1 strain, hits give high values
# Procedure, shortened: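 Compounds were applied to mec2-1 yeast cells. Their growth was then compared with that of vehicle-treated cultures to give growth inhibition.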
# [6] = NCI Yeast Anticancer Drug Screen. Data for the rad14 strain (AID 159);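 also: 0% = growth of vehicle-treated control cultures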; conditions: S. cerevisiae rad14 strain growth inhibition, hits give high values
# Procedure, shortened: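 Yeast cells carrying a defined DNA-repair defect were exposed to compounds, and growth inhibition was calculated relative to vehicle-treated control cultures.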
# [7] = NCI Yeast Anticancer Drug Screen. Data for the sgs1 mgt1 strain (AID 161);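 also: 0% = growth of cultures given vehicle only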; conditions: S. cerevisiae sgs1 mgt1 strain, hits give high values
# Procedure, shortened: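 Yeast cells carrying a defined DNA-repair defect were exposed to test compounds. Growth inhibition was measured relative to vehicle-treated controls.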
# [8] = NCI Yeast Anticancer Drug Screen. Data for the CLN2oe strain (AID 163);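 also: 0% = growth of vehicle-only control cultures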; conditions: S. cerevisiae CLN2oe strain, hits give high values
# Procedure, shortened: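 Cells of an engineered yeast line with disturbed cell-cycle regulation are treated with compound. Inhibition of growth is then calculated relative to the vehicle-treated reference.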
# [9] = NCI Yeast Anticancer Drug Screen. Data for the cln2 rad14 strain (AID 165);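 also: 0% = growth equal to vehicle treated cultures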; conditions: S. cerevisiae cln2 rad14 strain, hits give high values
# Procedure, shortened: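 Strain: cln2 rad14 yeast, altered in cell cycle control and DNA damage repair. Read-out: growth inhibition vs vehicle.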
# [10] = NCI Yeast Anticancer Drug Screen. Data for the bub3 strain (AID 167); conditions: S. cerevisiae bub3 mutant strain, hits give high values
# Procedure, shortened: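 Compounds were applied to a genetically altered yeast strain carrying a cell-cycle control defect. Growth inhibition was scored against vehicle-treated controls.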
# [11] = NCI Yeast Anticancer Drug Screen. Data for the wt2 strain (AID 169);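 also: 0% = growth of vehicle-treated yeast cultures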; conditions: S. cerevisiae wt2 strain growth inhibition, hits give high values
# Procedure, shortened: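 Growth of compound-treated yeast is measured and expressed as inhibition relative to vehicle-only controls.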
# [12] = NCI Yeast Anticancer Drug Screen. Data for the mlh1 strain (AID 171);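 also: 0% = growth of vehicle-treated control cultures of the same strain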; conditions: S. cerevisiae mlh1 strain growth inhibition, hits give high values
# Procedure, shortened: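 Test agents were incubated with yeast bearing a defined DNA damage repair or cell cycle control alteration; values are growth inhibition normalised to vehicle-treated cultures.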
# [13] = NCI Yeast Anticancer Drug Screen. Data for the sgs1 strain (AID 173);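 also: 0% = growth of vehicle-only control cultures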; conditions: S. cerevisiae sgs1 mutant, hits give high values
# Procedure, shortened: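 Strain with an altered DNA repair or cell cycle pathway exposed to compound. Growth then measured. Value = inhibition versus vehicle control.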
# [14] = NCI Yeast Anticancer Drug Screen. Data for the mlh1 rad18 strain (AID 175); conditions: S. cerevisiae mlh1 rad18 strain growth inhibition, hits give high values
# Procedure, shortened: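 A repair-deficient yeast strain is exposed to test compound, and growth is scored relative to vehicle-treated controls.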
# [15] = NCI Yeast Anticancer Drug Screen. Data for the rad18 strain (AID 177); conditions: S. cerevisiae rad18 mutant growth inhibition, hits give high values
# Procedure, shortened: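 DNA-repair-defective yeast; compound treatment; growth inhibition scored against vehicle.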
# [16] = NCI Yeast Anticancer Drug Screen. Data for the rad50 strain (AID 155);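 also: 0% = growth of vehicle-only cultures of the same strain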; conditions: S. cerevisiae rad50 strain growth inhibition, hits give high values
# Procedure, shortened: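 Yeast carrying a defined DNA repair defect were exposed to test compounds, and growth was compared with vehicle-treated controls to give percent inhibition.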
# [17] = at 5.0 µM (retest, dose inferred, filed as 0.5)
# [18] = at 50.0 µM (retest, dose inferred, filed as 5.0)
structure (smiles),measurement,setting,value
Cc1ccccc1N=Cc1cc(Cl)ccc1O,growth inhibition,[1]; at 1.2 µM,-11%
same,growth inhibition,[1]; at 3.7 µM,-3%
same,growth inhibition,[1]; at 11.0 µM,4%
same,growth inhibition,[1]; at 33.0 µM,21%
same,growth inhibition,[1]; at 100.0 µM,96% (active)
same,growth inhibition,[2]; at 1.2 µM,-4%
same,growth inhibition,[2]; at 3.7 µM,-5%
same,growth inhibition,[2]; at 11.0 µM,-7%
same,growth inhibition,[2]; at 33.0 µM,7%
same,growth inhibition,[2]; at 100.0 µM,75% (active)
same,growth inhibition,[3]; at 1.2 µM,3%
same,growth inhibition,[3]; at 3.7 µM,18%
same,growth inhibition,[3]; at 11.0 µM,35%
same,growth inhibition,[3]; at 33.0 µM,58%
same,growth inhibition,[3]; at 100.0 µM,85% (active)
same,growth inhibition,[4]; at 1.2 µM,-1%
same,growth inhibition,[4]; at 3.7 µM,-4%
same,growth inhibition,[4]; at 11.0 µM,-2%
same,growth inhibition,[4]; at 33.0 µM,14%
same,growth inhibition,[4]; at 100.0 µM,89% (active)
same,growth inhibition,[5]; at 1.2 µM,1%
same,growth inhibition,[5]; at 3.7 µM,-1%
same,growth inhibition,[5]; [17],-7%
same,growth inhibition,[5]; at 11.0 µM,1%
same,growth inhibition,[5]; at 33.0 µM,2%
same,growth inhibition,[5]; [18],16%
same,growth inhibition,[5]; at 50.0 µM,35.7%
same,growth inhibition,[5]; at 100.0 µM,53%
same,growth inhibition,[6]; at 1.2 µM,-2%
same,growth inhibition,[6]; at 3.7 µM,1%
same,growth inhibition,[6]; at 11.0 µM,11%
same,growth inhibition,[6]; at 33.0 µM,44%
same,growth inhibition,[6]; at 100.0 µM,98% (active)
same,growth inhibition,[7]; [17],-13%
same,growth inhibition,[7]; [18],44%
same,growth inhibition,[7]; at 50.0 µM,26.5%
same,growth inhibition,[8]; at 1.2 µM,2%
same,growth inhibition,[8]; at 3.7 µM,3%
same,growth inhibition,[8]; at 11.0 µM,8%
same,growth inhibition,[8]; at 33.0 µM,12%
same,growth inhibition,[8]; at 100.0 µM,60%
same,growth inhibition,[9]; [17],-32%
same,growth inhibition,[9]; [18],-16%
same,growth inhibition,[9]; at 50.0 µM,-13.1%
same,growth inhibition,[10]; at 1.2 µM,-6%
same,growth inhibition,[10]; at 3.7 µM,-4%
same,growth inhibition,[10]; [17],-68%
same,growth inhibition,[10]; at 11.0 µM,-1%
same,growth inhibition,[10]; at 33.0 µM,16%
same,growth inhibition,[10]; [18],-4%
same,growth inhibition,[10]; at 50.0 µM,42%
same,growth inhibition,[10]; at 100.0 µM,90% (active)
same,growth inhibition,[11]; at 1.2 µM,-1%
same,growth inhibition,[11]; at 3.7 µM,0%
same,growth inhibition,[11]; at 11.0 µM,-1%
same,growth inhibition,[11]; at 33.0 µM,2%
same,growth inhibition,[11]; at 100.0 µM,73% (active)
same,growth inhibition,[12]; at 1.2 µM,7%
same,growth inhibition,[12]; at 3.7 µM,-5%
same,growth inhibition,[12]; at 11.0 µM,0%
same,growth inhibition,[12]; at 33.0 µM,22%
same,growth inhibition,[12]; at 100.0 µM,87% (active)
same,growth inhibition,[13]; at 1.2 µM,-2%
same,growth inhibition,[13]; at 3.7 µM,-3%
same,growth inhibition,[13]; at 11.0 µM,4%
same,growth inhibition,[13]; at 33.0 µM,20%
same,growth inhibition,[13]; at 100.0 µM,92% (active)
same,growth inhibition,[14]; [17],-73%
same,growth inhibition,[14]; [18],18%
same,growth inhibition,[14]; at 50.0 µM,67%
same,growth inhibition,[15]; at 1.2 µM,-6%
same,growth inhibition,[15]; at 3.7 µM,2%
same,growth inhibition,[15]; at 11.0 µM,9%
same,growth inhibition,[15]; at 33.0 µM,23%
same,growth inhibition,[15]; at 100.0 µM,92% (active)
O=[N+]([O-])/C=C/c1cc(Cl)c(/C=C/[N+](=O)[O-])cc1Cl,growth inhibition,[1]; at 1.2 µM,35%
same,growth inhibition,[1]; at 3.7 µM,55%
same,growth inhibition,[1]; at 11.0 µM,74% (active)
same,growth inhibition,[1]; at 33.0 µM,91% (active)
same,growth inhibition,[1]; at 100.0 µM,89% (active)
same,growth inhibition,[2]; at 1.2 µM,25%
same,growth inhibition,[2]; at 3.7 µM,32%
same,growth inhibition,[2]; at 11.0 µM,43%
same,growth inhibition,[2]; at 33.0 µM,42%
same,growth inhibition,[2]; at 100.0 µM,37%
same,growth inhibition,[3]; at 1.2 µM,13%
same,growth inhibition,[3]; at 3.7 µM,19%
same,growth inhibition,[3]; at 11.0 µM,35%
same,growth inhibition,[3]; at 33.0 µM,66%
same,growth inhibition,[3]; at 100.0 µM,70% (active)
same,growth inhibition,[16]; at 1.2 µM,33%
same,growth inhibition,[16]; at 3.7 µM,55%
same,growth inhibition,[16]; [17],3%
same,growth inhibition,[16]; at 11.0 µM,81% (active)
same,growth inhibition,[16]; at 33.0 µM,97% (active)
same,growth inhibition,[16]; [18],53%
same,growth inhibition,[16]; at 50.0 µM,79.7% (active)
same,growth inhibition,[16]; at 100.0 µM,94% (active)
same,growth inhibition,[5]; at 1.2 µM,39%
same,growth inhibition,[5]; at 3.7 µM,59%
same,growth inhibition,[5]; [17],18%
same,growth inhibition,[5]; at 11.0 µM,65%
same,growth inhibition,[5]; at 33.0 µM,81% (active)
same,growth inhibition,[5]; [18],56%
same,growth inhibition,[5]; at 50.0 µM,73.5% (active)
same,growth inhibition,[5]; at 100.0 µM,85% (active)
same,growth inhibition,[6]; at 1.2 µM,25%
same,growth inhibition,[6]; at 3.7 µM,68%
same,growth inhibition,[6]; at 11.0 µM,93% (active)
same,growth inhibition,[6]; at 33.0 µM,97% (active)
same,growth inhibition,[6]; at 100.0 µM,92% (active)
same,growth inhibition,[7]; [17],23%
same,growth inhibition,[7]; [18],73% (active)
same,growth inhibition,[7]; at 50.0 µM,74.8% (active)
same,growth inhibition,[8]; at 1.2 µM,22%
same,growth inhibition,[8]; at 3.7 µM,32%
same,growth inhibition,[8]; at 11.0 µM,49%
same,growth inhibition,[8]; at 33.0 µM,69%
same,growth inhibition,[8]; at 100.0 µM,73% (active)
same,growth inhibition,[9]; [17],22%
same,growth inhibition,[9]; [18],60%
same,growth inhibition,[9]; at 50.0 µM,62.1%
same,growth inhibition,[10]; at 1.2 µM,28%
same,growth inhibition,[10]; at 3.7 µM,37%
same,growth inhibition,[10]; [17],43%
same,growth inhibition,[10]; at 11.0 µM,84% (active)
same,growth inhibition,[10]; at 33.0 µM,92% (active)
same,growth inhibition,[10]; [18],96% (active)
same,growth inhibition,[10]; at 50.0 µM,79.2% (active)
same,growth inhibition,[10]; at 100.0 µM,91% (active)
same,growth inhibition,[11]; at 1.2 µM,8%
same,growth inhibition,[11]; at 3.7 µM,34%
same,growth inhibition,[11]; at 11.0 µM,68%
same,growth inhibition,[11]; at 33.0 µM,91% (active)
same,growth inhibition,[11]; at 100.0 µM,69%
same,growth inhibition,[12]; at 1.2 µM,36%
same,growth inhibition,[12]; at 3.7 µM,48%
same,growth inhibition,[12]; at 11.0 µM,68%
same,growth inhibition,[12]; at 33.0 µM,96% (active)
same,growth inhibition,[12]; at 100.0 µM,92% (active)
same,growth inhibition,[13]; at 1.2 µM,22%
same,growth inhibition,[13]; at 3.7 µM,16%
same,growth inhibition,[13]; at 11.0 µM,14%
same,growth inhibition,[13]; at 33.0 µM,52%
same,growth inhibition,[13]; at 100.0 µM,32%
same,growth inhibition,[14]; [17],16%
same,growth inhibition,[14]; [18],77% (active)
same,growth inhibition,[14]; at 50.0 µM,56.4%
same,growth inhibition,[15]; at 1.2 µM,19%
same,growth inhibition,[15]; at 3.7 µM,51%
same,growth inhibition,[15]; at 11.0 µM,78% (active)
same,growth inhibition,[15]; at 33.0 µM,95% (active)
same,growth inhibition,[15]; at 100.0 µM,89% (active)
